Assay results from the supplement of paper PMC12632987.

T1: USP38, Q8NB14
T1 chain: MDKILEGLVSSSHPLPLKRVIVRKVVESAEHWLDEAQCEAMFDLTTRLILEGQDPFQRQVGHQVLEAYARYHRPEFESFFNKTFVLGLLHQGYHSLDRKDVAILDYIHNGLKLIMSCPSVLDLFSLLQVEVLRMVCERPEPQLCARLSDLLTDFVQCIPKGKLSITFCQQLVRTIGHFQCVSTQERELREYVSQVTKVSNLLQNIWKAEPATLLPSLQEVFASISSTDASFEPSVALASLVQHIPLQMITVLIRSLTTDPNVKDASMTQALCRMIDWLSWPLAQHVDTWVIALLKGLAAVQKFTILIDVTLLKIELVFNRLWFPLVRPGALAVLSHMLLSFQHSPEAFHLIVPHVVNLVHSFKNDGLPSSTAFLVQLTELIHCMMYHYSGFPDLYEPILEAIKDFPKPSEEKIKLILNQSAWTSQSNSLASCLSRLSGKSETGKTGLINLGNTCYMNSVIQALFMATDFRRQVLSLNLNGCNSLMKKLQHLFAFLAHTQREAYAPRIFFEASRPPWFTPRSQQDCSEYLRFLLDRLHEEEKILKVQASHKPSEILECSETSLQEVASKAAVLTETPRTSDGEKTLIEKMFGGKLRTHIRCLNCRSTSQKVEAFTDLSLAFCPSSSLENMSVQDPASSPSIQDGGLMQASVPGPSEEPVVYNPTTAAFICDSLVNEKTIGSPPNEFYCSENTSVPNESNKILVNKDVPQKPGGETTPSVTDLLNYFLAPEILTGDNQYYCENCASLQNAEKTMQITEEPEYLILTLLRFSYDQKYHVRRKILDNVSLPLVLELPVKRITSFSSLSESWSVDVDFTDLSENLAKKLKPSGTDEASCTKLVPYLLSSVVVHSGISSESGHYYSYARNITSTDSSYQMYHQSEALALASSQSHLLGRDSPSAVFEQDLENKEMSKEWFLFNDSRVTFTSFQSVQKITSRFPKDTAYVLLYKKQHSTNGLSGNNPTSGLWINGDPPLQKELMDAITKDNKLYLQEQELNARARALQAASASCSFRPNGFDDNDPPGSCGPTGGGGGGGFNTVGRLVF


Target: T1, USP38, Q8NB14
Test: median log2 fold change of GCK-ALFA target abundance (FLAG IP / Myc IP barcode read proportion) (log2 ratio); each designed protein is fused to an ALFA-tag nanobody in HEK293 cells to bring the named protein to FLAG-tagged glucokinase (GCK); Myc marks an untargeted standard; higher = target protein stabilised (more abundant)
Conditions: target protein: 3xFLAG-MCP-GCK-ALFA reporter; HEK293 landing pad (RPLP)
Summary of the method: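 HEK293 landing-pad cells received a recombined binder library fused to the ALFA nanobody and were induced with 2 μg mL^−1 doxycycline, then transfected with a plasmid encoding a FLAG-tagged target and a Myc-tagged standard. Lysates were collected after 48 h for anti-FLAG and anti-Myc immunoprecipitation, and the circular RNA barcodes were reverse transcribed, amplified and sequenced. Target abundance for each binder is the median log2 ratio of FLAG to Myc barcode read proportions. Barcodes had to reach a proportion of at least 10^−7 in both replicates, each binder needed at least 3 barcodes per replicate, a pseudocount of 10^−6 was applied, and the two replicates were pooled.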

Binder | median log2 fold change
usp_38_diff_out_15_85_154 (protein) EAEELKREIEEEIRRAEELLAEAEALLADPAAPLEEIEAVLDEAARALGRAEALARELRRRFPEYREYVKEVLERLDELTDRLLALETEAFERRAEEDLA | -0.0616
usp_38_diff_out_15_85_155 (protein) EAEELKREIEREIEEARRLLEEARALLADPAAPLAAIREVLDRAAEALGRAEALARELRRRFPEYREFVKKALEELDRLTDELERLAREAFEREADALAA | 0.127
usp_38_diff_out_15_85_156 (protein) EAEKLKEEIERKIKEAEKLLKEAKKLLADPKAPLEEIRKVLDKAAEALGEAEKLARELRRKFPEEREYVKEVLKRLDKLVDELEKLAREAFEREADALLA | -0.0522
usp_38_diff_out_15_85_157 (protein) AAEALKAEIQAKIAEAKALLAEAKALLADPAAPLAEIEAVLDAAARALGQAQALARQLRREFPEQAAFVKAANAELDALTDELTALARAAFERRAEADLA | 0.104
usp_38_diff_out_15_91_159 (protein) LESKLEAARGVAAWAEEMAARARELGLEEEAALFEEVAAAARELAELLEKIIKLKKEGADPKEIEAARKEAKAAEARLNELLSRAVPAAARVLLAEQERE | -0.149
usp_38_diff_out_15_91_160 (protein) LESKLQAAKGTADWAKEMREEAEELGLEEEAALLEEVRKLAEELAKLLEELIKLEKEGAPQEEIDKLRKEAKEKEKELNEAISKAVPAAARILLARQEKE | 0.0652
usp_38_diff_out_15_91_161 (protein) LESKLQAAEGTADYAKEMKAEAEKLGLEEQAKKLQEVADAAKKLAELYKKLIKLEKEGAPKEEIEKVRKEAKKLEEELNKLISEAVPYMAEILLKKQEKE | -0.0204
usp_38_diff_out_15_91_162 (protein) LESKLQAARGTADYAREMQERAEELGLEEEAALLQKVRDAAEELAKLYEELIALQKAGADQAEIDKVRKEAKKLLEELNKLISEAVPAAARILLKEQERE | -0.243
usp_38_diff_out_15_91_163 (protein) MSSRTIATEGTLKRLKEDAELARELGLEETAKKAEEAAKLAEELLKLLKEREKAIKAGAPKEEIEKLRKEAKKKEKELNEKLSELVPDWAELELKRIEKE | 0.082
usp_38_diff_out_15_91_164 (protein) MSSKTIATKGTRDYLKDAAAEAKELGLEETAKALEEAAALADQLLDLLEQLEKAEKEGADQAEIDKLRKEAKELDAKLNEKISELVPGLAELEQKRIERE | 0.19
usp_38_diff_out_16_109_165 (protein) SQDEEADRLLAEAAIANLKALAKEAKEELKKLKARGASPEVLAAYQKLADTAEAAAKAIEAALKAGKNLRETTDKQLDAVGAAAAAASALRRAEARERSA | 0.0224
usp_38_diff_out_16_109_166 (protein) SADEEADRLLAEAAIENFEKLAEEAKEELKKLKAKGASEEVLKAYEDLAKTAREAAEKIREALERGENLRETTREQWDKVGAKAAEASELRRAEARERSA | 0.186
usp_38_diff_out_16_109_167 (protein) SADEEAAKLLAEATIKELKALAKEAEERLKKLKAKGASEEVLAAEKKLADTAKKAAEEIEKALKKGENILETTNKKWDEVGAAAAEAAELRRAEARARSA | 0.102
usp_38_diff_out_16_109_168 (protein) SADEEADRLLAEAAIANFRALAADAEAELKRLEARGASPAVLKAYADLAAKAKEAAATIEAALAKGENLRETTDAQWDAVGAAAARASELRRAEARERSA | 0.16
usp_38_diff_out_16_109_169 (protein) SADEEADRLLAEAAIANFRALAEEARARLARLKARGASPAVLAAHQALADTAEAAAAEIEAALAAGENLRETTDRQWDAVGAAAAAASAALRAEARARSA | -0.16
usp_38_diff_out_16_109_170 (protein) SQDEEADRLLAEATIENLKALAEEAKERLKKLEAKGASAEVLKAYKDLAETAKKAAEEIKEALKKGENIRETTDKKWDEVGKAAAAASEARRAEARARSA | 0.177

Binder | median log2 fold change
usp_38_diff_out_16_109_171 (protein) SADEEADRLLAEAAIRNLRALAEAAEAELEKLEARGASPEVLAAYRDLAELARRAAEEIERALEEGRDLRETTDREWDRVGAAAARAAELRRAEARRRSA | -0.352
usp_38_diff_out_16_109_172 (protein) SADAEADRLLAEAAIENLRALAEEARRELERLEAKGASEEVLAAYRALAETAEAAAATIEAALAAGKDIRATTDAQWDAVGAAAARASELREAEARARSA | -0.0926
usp_38_diff_out_16_109_173 (protein) SQQAEGDRLFAEAAAANFRSLAEDAEAALARAKERGASPEVLAALQDLADTAKAAADTIEKTIADGGDLRATTDAQWDAVGAAAARADAIRRAEARARSD | -0.0935
usp_38_diff_out_16_109_174 (protein) SAQEEADREYALAVIENLKKLAKEAEEELKKLKARGASEEVLKAYEELAKTAKEAAKALEEALKAGEDLRAIANEKWDEVGKKAAEAAELLREEVRRRSA | -0.105
usp_38_diff_out_16_109_175 (protein) SAQAEADRAFAEAAIANFRSLAADARARLARLEARGASPEVLAAYADLAATATAAAAALEAALAAGEDLRAAANAAWDAVGAAAARAARLLQEEVRRRSA | -0.756
usp_38_diff_out_16_109_176 (protein) SAQAEADRAFAEAVVANLRALAEDAEARLARLEARGASPAVLAAYRDLADTARAAAAALEEAIAAGEDLRAIANAQWDRVGAAAARAADLLRAEVDARSA | 0.125
usp_38_diff_out_16_109_177 (protein) SAQEEADREYAEAVIKNLKELAKEAKERLKKLEEKGASEEVLKAYKELAETAKKAAERLEKALKAGEDLRKIADEEWDKVGAAAAKAAEILREEVRKKSE | 0.0634
usp_38_diff_out_16_109_178 (protein) SAEDEANVEYAKAVIENLEKLAEEAEAELKRLQARGASAEVLAAYQKLADLAKEAAERLKKALAEGKDLRAIADEEWDRVGAAAAEAAELRQQEVRARSA | 0.375
usp_38_diff_out_16_109_179 (protein) SAQAEADRAFAEAAIANFEALAADAEAELARLKARGASPEVLAAYQALADTARAAAAALRAALAAGEDLRAATNAKWDEVGAKAAEAAELRRAEVRRRSA | -0.0762
usp_38_diff_out_16_109_180 (protein) SAEAEADKAYAEAVIANLEALAKAAEAELKKLKARGASPEVLAAYQALRDTAKAAAATLKAALAAGEDLRAIADAQWDAVGAAAAAAAALRRAEVAARSA | -0.191
usp_38_diff_out_16_109_181 (protein) SAEEEAAREYAEAAVANFRALAADAEARLARLEARGASPEVLAAYRDLAATARAAAAALEAAIAAGEDLRAAADAQWDAVGAAAARAAEIRRAEVRRRSA | -0.515
usp_38_diff_out_16_109_182 (protein) AAEEEAARLLAEASIANFEALAEEARAQLAKAQARGASPEVLAALQDLADTARAAAAAIRRALEAGEDLRAVTDAQWDAVGAAAARANRLREAETDARSA | 0.0957
usp_38_diff_out_16_109_183 (protein) SADEEAARLLAEASIKNFRNLAKEAQAALAKAQARGASADVLAALQDLADTAKAAAERIEKAIKEGKDLLAVTNAEWDAVGAAAARARELREAETRARSA | -0.397
usp_38_diff_out_16_109_184 (protein) SADEEADRLLAEASIKNFRDLSKDARAEAERLKARGASQAVIDAYNELAKTAEAAAEEIEKALEAGEDLRAVTDAQWDKVGAAAKKANDLRRAEARARTA | -0.0394
usp_38_diff_out_16_109_185 (protein) AAQREADRALAEAAIANFRALAAEARARAAALRARGAPQAVIDAYDDLAATADAAAAALEAALAAGEDLRAAVDREWDAVGAAAAAAEALRRAATAARSA | -0.358
usp_38_diff_out_16_109_186 (protein) SEQAESDRLLAEAAIANFKALAADARAEAARLKAKGASQAVIDAYNALADTATAAAAALEAALAAGEDLRATLDAQWDAVGAAAAAARDLREAETAARSA | 0.0614
